An excerpt weighted towards active compounds, which were near 12% of everything screened.
AmpC inh detg – inhibitors of E. coli AmpC beta-lactamase with detergent. AmpC hydrolysis of nitrocefin, absorbance 480 nm, 0.01% Triton. Potency, µM (doses to about 114 µM), inactives show top-dose activity change, negative = inhibition, usual class: inhibitors. hit rate 0.041% among 370,000. AID 485294;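 further: 0% = no-compound wells and -100% = no-enzyme wells; nearly all actives have a fitted effect of over 25% in size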
Target sequence (P00811 whole entry, looked up): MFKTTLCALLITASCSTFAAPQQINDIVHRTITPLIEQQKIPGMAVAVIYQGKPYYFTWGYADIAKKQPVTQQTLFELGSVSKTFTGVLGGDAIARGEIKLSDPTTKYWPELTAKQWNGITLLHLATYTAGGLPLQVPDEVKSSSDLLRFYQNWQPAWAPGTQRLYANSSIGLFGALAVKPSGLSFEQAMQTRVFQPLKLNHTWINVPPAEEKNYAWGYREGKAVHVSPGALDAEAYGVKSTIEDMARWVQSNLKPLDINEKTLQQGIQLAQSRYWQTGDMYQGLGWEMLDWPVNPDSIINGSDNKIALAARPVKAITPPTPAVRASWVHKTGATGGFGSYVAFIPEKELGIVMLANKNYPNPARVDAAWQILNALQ
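20 mM phosphate pH 7.0 + 0.01% (detergent screen) or 0.0001% Triton X-100; 5.3 nM AmpC reagent; cpd preinc 15 min RT; nitrocefin (800 uM stock) to start; A480 q20 s × 4 min; Activity was normalised to no-enzyme and no-compound control wells.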
SARS PLP yeast – SARS-CoV PLP inhibition in yeast; S. cerevisiae expressing SARS-CoV PLpro, growth rescue; Potency, µM (top dose mostly 32.9 µM), for inactives: top-dose activity, positive = growth rescue, actives largely listed as activators; hit rate 0.19% among 330,000; AID 485353; calls by dose curve; further: 0% is about no effect; nearly all actives have a fitted effect of over 55% in size
Sm TGR inh – inhibitors of Schistosoma mansoni thioredoxin glutathione reductase | Q962Y6 | AID 485364 | purified TGR, DTNB reduction, TNB absorbance 405 nm | Potency, µM (titrated, usually from 114 µM), without a hit: at the highest dose activity change, negative = inhibition, usual class: inhibitors | hit rate 3% among 360,000; further: on the % scale 0 is the no-effect control and ±100 the full control effect; nearly all actives have a fitted effect of over 60% in size
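TGR 20 nM + NADPH 100 uM (dispensed conc.), cpd preinc 15 min RT; start with NADPH (500 uM addition) then DTNB (15 mM addition). Kinetic TNB absorbance, 405 nm filter. Four-parameter Hill fit across titration.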
Pf growth 96h – inhibits malaria parasite growth, 96 h | hit rate 6.9% among 320,000 | Potency, µM (series often up to 28.7 µM), for the others: at the highest dose activity change, negative = inhibition, actives largely listed as inhibitors | P. falciparum luciferase reporter growth, 96 h; further: on the % scale 0 is the no-effect control and ±100 the full control effect
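Readout is luminescence from an integrated firefly luciferase in P. falciparum. Red cells, 2% hematocrit and 0.05% parasitemia final, were cultured with compound through two parasite generations (96 hours) at 37 C, 5% CO2.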
Pf growth 48h – P. falciparum growth inhibition at 48 hours (one generation). P. falciparum luciferase growth in erythrocytes, 48 h. Potency, µM (top dose mostly 28.7 µM), for inactives: at the highest dose activity change, negative = inhibition, hits mostly inhibitors. hit rate 5.9% among 310,000. AID 504832; further: on the % scale 0 is the no-effect control and ±100 the full control effect
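Luminescence readout; reporter = integrated firefly luciferase in P. falciparum. RBC culture at 2% hematocrit, 0.1% parasitemia final, 37 C/5% CO2; decreased signal taken as growth inhibition.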
AmpC no deterg – blocks E. coli AmpC beta-lactamase in detergent-free assay; hit rate 0.52% among 330,000; Potency, µM (top dose mostly 57.1 µM), for inactives: at the top dose activity change, negative = inhibition, most hits filed as inhibitors; AID 485341; AmpC nitrocefin hydrolysis, absorbance 480 nm, 0.0001% Triton; P00811;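 further: plate controls were no compound for no effect and no enzyme for full effect; nearly all actives have a fitted effect of over 20% in size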
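20 mM phosphate pH 7.0 + 0.01% (detergent screen) or 0.0001% Triton X-100; 5.3 nM AmpC reagent; cpd preinc 15 min RT; nitrocefin (800 uM stock) to start; A480 q20 s × 4 min; Activity was normalised to no-enzyme and no-compound control wells.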
Starred values were filed as active, the others as inactive; ? = inconclusive; · = not tested or not shown; [ ] = remark or other dose. Unless noted, the call rests on the fitted dose curve; in most records, active means well fitted curve in the direction sought with a large enough effect; inconclusive means small, poorly fitted or top-dose-only effect, or another doubt; inactive means no such curve, though single readings can be large; an effect the other way counts as inactive or inconclusive. Potency means the concentration at half of the fitted maximal effect.

SMILES	AmpC inh detg	SARS PLP yeast	Sm TGR inh	Pf growth 96h	Pf growth 48h	AmpC no deterg
O=C(NCCCn1ccnc1)Nc1ccc(Cl)c(Cl)c1	0%	7%	14%	2.1µM*	12µM*	-10%
CCOC(=O)N1CCN(C(=O)CSc2nnc(-c3cccc(OC)c3)o2)CC1	?	8%	-5%	·	9.3µM*	36%
CCOc1ccc(N2C(=O)C3C4C=CC(CC4)C3C2=O)c([N+](=O)[O-])c1 (stereo unspecified)	-11%	4%	50µM*	?	22%	-8%
CC(=O)c1cccc(NC(=O)c2ccc(-n3c(C)nnc3C)cc2)c1	-5%	·	-2%	·	·	·
Cn1c(CNC(=O)CSc2n[nH]c(-c3ccccc3Cl)n2)nc2ccccc21	23%	·	2%	·	·	·
CC(=O)Cn1ncc(Br)c(Br)c1=O	3%	-1%	·	-8%	?	-19%
O=C(CCCOc1ccccc1)Nc1ccc(Cl)c(S(=O)(=O)N2CCOCC2)c1	·	0%	·	·	·	1%
COc1ccc2[nH]cc(/C=C/C(=O)c3ccccc3)c2c1	-2%	-3%	-18%	390%	375%	-39%
Fc1ccc(/C=N/NC(=S)Nc2cccnc2)cc1	4%	-7%	-1%	-26%	-10%	-46%
CCCc1nnc(NC(=O)c2ccc(S(=O)(=O)N(C)c3ccccc3OC)cc2)s1	-4%	-4%	-3%	13µM*	10µM*	-28%
CC1CCCN(C2=NC(=O)/C(=C/c3cn(-c4ccccc4)nc3-c3cccc(S(=O)(=O)N(C)C)c3)S2)C1 (stereo unspecified)	-4%	2%	3%	1.7µM*	?	-10%
C#CCOCCOCCOCCNc1nc(N2CCN(C(=O)[C@H]([C@@H](C)CC)n3cc([C@@H](N)CO)nn3)CC2)nc(N2CCN(C(=O)[C@H]([C@@H](C)CC)n3cc([C@@H](N)CO)nn3)CC2)n1	-7%	-1%	0%	18%	64%	217%
COc1ccc(C(=O)NCCNC(=O)c2cc(OCC(F)(F)F)ccc2OCC(F)(F)F)cc1	0%	·	-5%	-3%	4%	·
CN(C)C/C=C/C(O)(c1ccccc1)c1ccccc1	5%	0%	-7%	?	20%	-3%
Cc1ccc2cc(CN(Cc3ccco3)C(=O)c3cccs3)c(=O)[nH]c2c1	-5%	1%	40µM*	-30%	?	-31%
CCNCC(=O)N1c2ccccc2CCc2ccc(NC(=O)OC(C)C)cc21	-11%	-3%	-33%	-33%	12µM*	65%
CC1CCN(C(=O)COC(=O)C23CC4CC(CC(O)(C4)C2)C3)CC1	-2%	3%	-7%	82%	32%	0%
COc1ccc(NC(=S)N(CCCN2CCC(C)CC2)Cc2cccs2)cc1	9%	-5%	3%	5.9µM*	0%	46%
COC(=O)c1cccc(NC(=O)c2cc3ccccc3o2)c1	1%	-17%	-2%	22%	9.3µM*	-46%
c1ccc(-c2cn3c(n2)-c2ccccc2C3)cc1	-11%	-68%	-1%	163%	97%	-19%
CCOC(=O)N1CCN(c2ncnc3c2[nH]c2ccc(OC)cc23)CC1	?	7%	12%	?	?	-17%
COc1cccc(-n2c(SCC(=O)Nc3nccs3)nnc2-c2ccoc2C)c1	?	-20%	-3%	145%	8.3µM*	-10%
COc1ccc(-c2c3c(=O)n(C)c(=O)n(C)c3cn2-c2cccc(N)c2)cc1	22%	·	-16%	·	·	·
CCOc1ccc(C(C)=O)cc1COC(=O)c1ccc2c(c1)NC(=O)CS2	10%	-8%	11µM*	?	?	-7%
O=c1oc2ccccc2c(N2CCCCC2)c1CN1CCCCC1	-4%	-24%	18µM*	214%	?	-29%
SMILES	AmpC inh detg	SARS PLP yeast	Sm TGR inh	Pf growth 96h	Pf growth 48h	AmpC no deterg
COc1ccc(-n2ccc(=O)c(C(=O)O)n2)cc1	5%	0%	2%	-4%	-14%	-5%
CCNc1nc(NCC)nc(ON=C(C)C)n1	0%	3%	-31%	2.1µM*	3.7µM*	-13%
COCCC(=O)N1CCC(Oc2ccc(C(=O)NCc3nccn3C)cc2)CC1	10%	1%	1%	?	2%	-10%
O=C(Nc1cccc(F)c1)C1CCCN(C(=O)c2ccc(Cl)cc2)C1 (stereo unspecified)	-17%	3%[6.58 µM]	-3%	?	?	-14%
CCCCCc1cc(=O)oc2c(C(CCN3CCCC(C)C3)c3ccc(OC)cc3)c(OC)cc(OC)c12 (stereo unspecified)	5%	1%	-5%	3.3µM*	?	83%
CCOC(=O)C1CCN(C(=O)c2ccc(OCC)c(OCC)c2)CC1	-9%	2%	-8%	15µM*	-22%	33%
COc1ccc(Cc2cnc(N)nc2N)cc1OC	·	·	·	3.8µM*	2.4µM*	·
CC(C)(C)C(=O)Cn1ncc(Cl)c(Cl)c1=O	4%	1%	40µM*	?	?	0%
O=C(O)c1ccccc1N/N=C/c1c(Sc2nnnn2-c2ccccc2)nc2ccccn2c1=O	4%	0%	40µM*	0.59µM*	?	-35%
Cc1cccc(C)c1OCC(=O)N/N=C/c1cc2c(cc1[N+](=O)[O-])OCO2	2%	-3%	-1%	?	·	-20%
Cc1ccnc(N2CCC(C(=O)Nc3ccc4c(c3)CCC4)CC2)n1	-3%	5%	74%	-2%	-15%	-5%
CCN1CCN(Cc2ccc(NC(=O)c3cc(NC(=O)c4cncc(-c5ccc(C#N)cc5)c4)cc(OC)c3)cc2C(F)(F)F)CC1	-6%	-1%	5%	0.1µM*	0.47µM*	107%
CC(C)NC(=O)c1onc(CSc2nc3ccccc3[nH]2)c1C(=O)NC(C)C	5%	-1%	0%	0%	8%	-12%
O=C(CCCCCBr)N1CCC(CC2CC(c3ccc(Cl)cc3)=NO2)(C(=O)NCC2CCCCC2)CC1 (stereo unspecified)	-15%	-2%	7%	3.3µM*	?	159%

Bioassay records as filed in PubChem BioAssay.
